The values that follow come from PubChem BioAssay (NCI).

Some test systems named below: DU-145 prostate; K-562 leukemia; MALME-3M melanoma; MDA-MB-231 breast; SF-268 CNS; SF-295 CNS; SF-539 CNS; UACC-257 melanoma; M14 melanoma; RXF 393 renal.
Common to all, as to test: NCI-60 one-dose screen, 48 h (100 = growth as untreated, 0 = no growth, -100 = all killed)
Common to all, as to settings: 10 µM

This is part of a sample that, as a whole, favours compounds with a hit. Of some 83,000 tested, about 20% had one in any assay.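 96-well plates, one dose, 48 hours. Percent growth reported; active if below 10.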 Values without a mark were called inactive. Activity calls are given as the source filed them.

Regarding `CC(C)(C)CC(C)(C)c1ccc(O)c(Cc2ccc(Cl)cc2Cl)c1`, the growth is -89.2% (active) in the experiment with DU-145 prostate; -59% (active) with K-562 leukemia; -89.4% (active) in the experiment with MALME-3M melanoma; -88.4% (active) in the experiment on MDA-MB-231 breast; -83.6% (active) in the experiment on SF-268 CNS; -91.6% (active) in the experiment on SF-295 CNS. Moreover, the growth was -75.5% (active) in the experiment with SF-539 CNS, -66.1% (active) with UACC-257 melanoma and -87.9% (active) in the experiment on M14 melanoma.

As to `O=C(OCC1OC(n2cc(C(F)(F)F)c(=O)[nH]c2=O)CC1OC(=O)c1ccc([N+](=O)[O-])cc1)c1ccc([N+](=O)[O-])cc1` (stereo not given), the growth is 30.3% in the experiment on DU-145 prostate; 62% in the experiment on K-562 leukemia; 95.3% in the experiment on MDA-MB-231 breast; 80.3% with RXF 393 renal; 55.6% in the experiment on SF-268 CNS; 63.5% with SF-295 CNS. Besides, the growth was 18.3% in the experiment on SF-539 CNS, 38.4% in the experiment on UACC-257 melanoma and -17.6% (active) with M14 melanoma.

On to `C/C(=N\NC(=O)c1sc(=S)n(C)c1N)c1cc2ccccc2o1`, for which the growth in the experiment with DU-145 prostate is 77.4%; in the experiment with K-562 leukemia, -10.9% (active); with MALME-3M melanoma, 99.3%; in the experiment with MDA-MB-231 breast, 36%; with SF-268 CNS, 55.9%; with SF-295 CNS it was -20.6% (active). Besides, the figures for the growth with SF-539 CNS, in the experiment on UACC-257 melanoma and in the experiment with M14 melanoma were 71.9%, 56.5% and 40.8%, respectively.

Turning to `CCCCOCC(=O)NC(NP(=O)(N(C)C)N(C)C)C(Cl)(Cl)Cl` (stereo not given), the growth in the experiment on DU-145 prostate is 139%; in the experiment with K-562 leukemia, 84.2%; in the experiment with MDA-MB-231 breast, 121%; in the experiment on RXF 393 renal it was 130%; with SF-268 CNS, 122%; in the experiment with SF-295 CNS it was 70%. Also, the figures for the growth in the experiment on SF-539 CNS, with UACC-257 melanoma and in the experiment on M14 melanoma were 114%, 108% and 94.3%, respectively.

On to `COC(=O)CCCCCCCCC(C)c1ccc(C(C)=O)cc1` (stereo not given), for which the growth in the experiment with DU-145 prostate is 108%; in the experiment on K-562 leukemia, 92.3%; with MDA-MB-231 breast it was 119%; in the experiment with RXF 393 renal it was 111%; in the experiment on SF-268 CNS, 104%; with SF-295 CNS it was 92.1%. Besides, the growth in the experiment with SF-539 CNS was 101%; with UACC-257 melanoma it was 119%; in the experiment on M14 melanoma it was 121%.

Consider `Cc1cc(C#Cc2ccccc2)ccc1-n1c(/C=C/c2cc(O)ccc2O)nc2ccccc2c1=O`, for which the growth with DU-145 prostate is 2.27% (active); with K-562 leukemia it was 7.36% (active); in the experiment on MDA-MB-231 breast it was -24.2% (active); in the experiment with RXF 393 renal it was -27.9% (active); with SF-268 CNS it was 5.15% (active); in the experiment with SF-295 CNS, -14.6% (active). In addition, the growth in the experiment on SF-539 CNS is -20.9% (active); in the experiment with UACC-257 melanoma, 20%; in the experiment with M14 melanoma it was -3.57% (active).

Take `COc1ccc(-c2csc(-c3cc(Cl)cc(Cl)c3Cl)n2)cc1`: the growth in the experiment on DU-145 prostate was 99.8%; with K-562 leukemia, 83.9%; in the experiment on MALME-3M melanoma, 77.7%; in the experiment with MDA-MB-231 breast, 73.6%; with SF-268 CNS it was 97.1%; with SF-295 CNS it was 103%. Also, the values for the growth with SF-539 CNS, in the experiment on UACC-257 melanoma and with M14 melanoma were 94.8%, 46.2% and 97.7%, respectively.

Take `COc1cc(-c2n/c(=C\c3c(O)[nH]c4ccccc34)cc3c2=Nc2ccccc2-3)cc(OC)c1OC`: the growth was 11.5% with DU-145 prostate; 6.57% (active) in the experiment with K-562 leukemia; 10.8% in the experiment on MDA-MB-231 breast; -22.3% (active) in the experiment on RXF 393 renal; 19.3% with SF-268 CNS; 8.6% (active) in the experiment with SF-295 CNS. Besides, the growth was 1.21% (active) in the experiment on SF-539 CNS, 56.2% in the experiment on UACC-257 melanoma and -5.09% (active) in the experiment with M14 melanoma.

As for `CC1(C)CC(=O)c2c(nc3ccc(Cl)cc3c2-c2ccccc2)C1`, the growth was 106% in the experiment with DU-145 prostate; 55.7% in the experiment on K-562 leukemia; 85% in the experiment with MDA-MB-231 breast; 3.11% (active) in the experiment on RXF 393 renal; 90.9% in the experiment with SF-268 CNS; 76% in the experiment on SF-295 CNS. The figures for the growth with SF-539 CNS, with UACC-257 melanoma and with M14 melanoma were 97.9%, 106% and 99.9%, respectively.

Take `CCOc1nc(-c2ccccc2)cc2c(O)c(C(=O)NC(C)C)[nH]c(=O)c12`: the growth with DU-145 prostate was 107%; in the experiment with K-562 leukemia, 95%; with MDA-MB-231 breast, 106%; with RXF 393 renal, 78.1%; with SF-268 CNS, 105%; in the experiment with SF-295 CNS, 89.9%. Moreover, the growth in the experiment on SF-539 CNS was 99.3%; in the experiment with UACC-257 melanoma, 84.8%; with M14 melanoma it was 101%.

For `COc1cc(/C=C2\C(=O)Nc3cc(C)c(O)cc32)cc(OC)c1OC`, the growth is 44.6% with DU-145 prostate; 15.1% in the experiment on K-562 leukemia; 39.6% with MDA-MB-231 breast; 23.5% in the experiment on RXF 393 renal; 60.6% in the experiment on SF-268 CNS; 43.3% in the experiment on SF-295 CNS. Besides, the growth in the experiment on SF-539 CNS is 71.3%; with UACC-257 melanoma, -11.1% (active); in the experiment on M14 melanoma, 65.9%.

Take `Cc1ccc(Cl)cc1Nc1nc(C(F)(F)F)ccc1C(=O)N/N=C/c1c(Cl)cccc1Cl`: the growth was 2.91% (active) with DU-145 prostate; 6.49% (active) with K-562 leukemia; -12.2% (active) in the experiment with MDA-MB-231 breast; -53.7% (active) in the experiment on RXF 393 renal; -7.33% (active) in the experiment with SF-268 CNS; -17.7% (active) in the experiment on SF-295 CNS. Moreover, the growth in the experiment on SF-539 CNS was -17% (active); in the experiment on UACC-257 melanoma it was -27.3% (active); with M14 melanoma, 11.3%.

Consider `COc1cc(N=C2C(=O)N(Cc3ccccc3)c3ccccc32)cc(OC)c1OC`, for which the growth with DU-145 prostate was 104%; in the experiment on K-562 leukemia, 97.4%; in the experiment on MDA-MB-231 breast, 105%; in the experiment with RXF 393 renal, -23% (active); with SF-268 CNS it was 97.4%; in the experiment with SF-295 CNS it was 94.3%. Besides, the growth in the experiment with SF-539 CNS is 93%; with UACC-257 melanoma it was 96.6%; in the experiment on M14 melanoma it was 98.2%.

`CC(=O)CS(C)(=O)=O`: the growth with DU-145 prostate was 106%; with K-562 leukemia, 102%; in the experiment with MDA-MB-231 breast, 108%; in the experiment on RXF 393 renal, 111%; in the experiment with SF-268 CNS it was 104%; in the experiment on SF-295 CNS, 115%. Moreover, the results for the growth in the experiment with SF-539 CNS, with UACC-257 melanoma and with M14 melanoma were 109%, 96.4% and 108%, respectively.

Consider `O=C(O)c1cc(C(F)(F)F)cc(C(F)(F)F)c1`, for which the growth with DU-145 prostate was 116%; in the experiment with K-562 leukemia, 95.2%; in the experiment on MDA-MB-231 breast, 104%; with RXF 393 renal, 105%; with SF-268 CNS it was 106%; with SF-295 CNS it was 102%. Besides, the growth is 105% with SF-539 CNS, 101% with UACC-257 melanoma and 91.1% with M14 melanoma.
